Unmarked numbers belong to inactive results. Results filed as inconclusive are left out. Where a call stands in place of a potency, no number is given. Calls of active or inactive are those of the source. Unless noted, calls follow the shape of the dose curve; as a rule, active = well fitted inhibition curve with a large enough effect in the repeat runs (not every such curve was filed as active); inconclusive = weak or mixed curves; inactive = flat fitted curve, though single readings scatter.
Tested on: not listed separately
Experiment: qHTS assay to identify small molecule agonists of the TGF-beta/Smad signaling pathway - cell viability counter screen (AID 1346829; active = well fitted cell-killing curve with a large enough effect in the repeat runs; also: nearly all actives have a fitted effect of over 45% in size; also: potency is read from the fitted curve at half-maximal effect; as to activity change, negative = cytotoxicity: top concentration of the series differs between compounds)
Conditions: SBE-bla HEK293T viability, CellTiter-Glo luminescence, 5 h; series mostly up to 76.8 µM
Method in brief: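 Luminescence from CellTiter-Glo, read after a 30 min room-temperature incubation, gives cell viability of SBE-bla HEK 293T cells treated 5 hr with compounds at 37 C.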

Structure (SMILES) | Potency | activity change, negative = cytotoxicity
CCOC(=O)[C@@](C)(N)Cc1ccc(O)c(O)c1 | inactive | 
CCC(=O)CC(C)CC (stereo not drawn) |  | 3.15% [at 0.29 µM]
CCCCCCCCC(C)=O | inactive | 
Nc1cc(Cl)c([N+](=O)[O-])cc1O | inactive | 
CC(COC(=O)c1ccccc1)OC(=O)c1ccccc1 (stereo not drawn) | inactive | 
C(=C/c1ccccc1)/c1ccccc1 | inactive | 
c1cc[nH]c1 | inactive | 
Clc1nc2ccccc2s1 | inactive | 
OCCC(O)CO (stereo not drawn) | inactive | 
NCCCCCCNCCCCCCN | inactive | 
Cc1c(C(=O)O)cccc1[N+](=O)[O-] | inactive | 
O=C(O)c1cccc(Cl)n1 | inactive | 
CCCCCCCCCCCCCCCC | inactive | 
CC=O | 28.8 µM (active) | 
CCO[Si](C)(C)OCC | inactive | 
O=C=NCc1cccc(CN=C=O)c1 |  | -12.3% [at 15.8 µM]
NC(=O)c1nc(-c2cccc(-c3cc(F)ccc3OCC(F)(F)C(F)(F)F)c2)n[nH]1 | inactive | 
ClC/C=C\CCl | inactive | 
c1ccc(Sc2ccccc2)cc1 | inactive | 
Cc1ccc(CCn2c3c(c4cc(Cl)ccc42)CN(C)CC3)cn1 | inactive | 
CCc1cccc(C)c1 | inactive | 
O=C(O)Cc1ccc(OCCNC[C@H](O)c2ccccc2)cc1 | inactive | 
CCN(CC)c1cccc(C)c1 | inactive | 
CCCCCCCC(=O)OCC | inactive | 
OCCCc1cccnc1 | inactive | 
Cc1cc(C)c(C=O)c(C)c1 | inactive | 
COc1cccc(CCc2ccccc2OCC(CN(C)C)OC(=O)CCC(=O)O)c1 (stereo not drawn) | inactive | 

Tested on: not listed separately
Experiment: qHTS assay to identify small molecule agonists of the TGF-beta/Smad signaling pathway (AID 1346859; active = well fitted activation curve with a large enough effect in the signal ratio in the repeat runs, not every such curve was filed as active; the % refers to the signal ratio)
Conditions: SBE-bla HEK293T, TGF-beta/Smad beta-lactamase reporter, 5 h; series mostly up to 76.8 µM
Method in brief: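 SBE-bla HEK 293T, 4,000 cells/well, plated o/n; cpd in DMSO, 5 hr, 37 C/5% CO2; B/G FRET substrate 2 hr RT; ex 405, em 460/530 nm.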

Structure (SMILES) | Potency | activation
CCOC(=O)[C@@](C)(N)Cc1ccc(O)c(O)c1 | inactive | 
CCC(=O)CC(C)CC (stereo not drawn) |  | -0.839% [at 0.29 µM]
CCCCCCCCC(C)=O | inactive | 
CCCCCCCCCCc1ccccc1 | inactive | 
Nc1cc(Cl)c([N+](=O)[O-])cc1O | inactive | 
COC(=O)C1=C(C)NC(C)=C(C(=O)OCCCN2CCC(c3ccccc3)(c3ccccc3)CC2)C1c1cccc([N+](=O)[O-])c1 (stereo not drawn) | inactive | 
CC(COC(=O)c1ccccc1)OC(=O)c1ccccc1 (stereo not drawn) | inactive | 
C(=C/c1ccccc1)/c1ccccc1 | inactive | 
c1cc[nH]c1 | inactive | 
CCCCCCCCCCCCN(CCO)CCO | inactive | 
Clc1nc2ccccc2s1 | inactive | 
OCCC(O)CO (stereo not drawn) | inactive | 
NCCCCCCNCCCCCCN | inactive | 
O=C1NCCN1CCN1CCC(c2cn(-c3ccc(F)cc3)c3ccc(Cl)cc23)CC1 | inactive | 
Cc1c(C(=O)O)cccc1[N+](=O)[O-] | inactive | 
O=C(O)c1cccc(Cl)n1 | inactive | 
CCCCCCCCCCCCCCCC | inactive | 

Structure (SMILES) | Potency | activation
CCO[Si](C)(C)OCC | inactive | 
O=C=NCc1cccc(CN=C=O)c1 |  | 3.26% [at 15.8 µM]
NC(=O)c1nc(-c2cccc(-c3cc(F)ccc3OCC(F)(F)C(F)(F)F)c2)n[nH]1 | inactive | 
CO[Si](CCC1CCC2OC2C1)(OC)OC (stereo not drawn) | inactive | 
ClC/C=C\CCl | inactive | 
CC(=O)OC1CCCCC1 | inactive | 
c1ccc(Sc2ccccc2)cc1 | inactive | 
Cc1ccc(CCn2c3c(c4cc(Cl)ccc42)CN(C)CC3)cn1 | inactive | 
CCc1cccc(C)c1 | inactive | 
O=C(O)Cc1ccc(OCCNC[C@H](O)c2ccccc2)cc1 | inactive | 
CCC(C)C(=O)OC (stereo not drawn) | inactive | 
CCN(CC)c1cccc(C)c1 | inactive | 
CCCCCCCC(=O)OCC | inactive | 
OCCCc1cccnc1 | inactive | 
Cc1cc(C)c(C=O)c(C)c1 | inactive | 
COc1cccc(CCc2ccccc2OCC(CN(C)C)OC(=O)CCC(=O)O)c1 (stereo not drawn) | inactive | 

Target: Thyrotropin-releasing hormone receptor (Homo sapiens) (UniProt P34981)
Experiment: qHTS assay to identify small molecule antagonists of the thyrotropin-releasing hormone receptor (TRHR) signaling pathway (AID 1346877)
Conditions: TRHR-HEK293, TRH-induced calcium fluorescence, antagonist mode; series mostly up to 51.3 µM
Method in brief: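 Intracellular calcium fluorescence, read kinetically every second over 3 min, reports TRH-evoked signalling in HEK293 cells carrying TRHR. Test compounds were added 5 min ahead of a 1 nM TRH challenge.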

Thyrotropin-releasing hormone receptor (Homo sapiens), sequence (P34981 whole entry, looked up): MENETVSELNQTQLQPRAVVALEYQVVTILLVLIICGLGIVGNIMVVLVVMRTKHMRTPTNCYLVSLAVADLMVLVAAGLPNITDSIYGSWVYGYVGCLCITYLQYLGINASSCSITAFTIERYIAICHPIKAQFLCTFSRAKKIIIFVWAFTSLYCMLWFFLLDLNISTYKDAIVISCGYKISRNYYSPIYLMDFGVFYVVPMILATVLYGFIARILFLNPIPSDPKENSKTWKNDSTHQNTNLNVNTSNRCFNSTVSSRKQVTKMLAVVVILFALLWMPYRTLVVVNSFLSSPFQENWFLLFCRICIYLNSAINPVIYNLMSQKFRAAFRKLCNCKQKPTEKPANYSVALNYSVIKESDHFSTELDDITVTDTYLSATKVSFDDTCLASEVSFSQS

Structure (SMILES) | Potency | activity, negative = inhibition
CCOC(=O)[C@@](C)(N)Cc1ccc(O)c(O)c1 | inactive | 
CCCCCCCCC(C)=O | inactive | 
CCCCCCCCCCc1ccccc1 | inactive | 
Nc1cc(Cl)c([N+](=O)[O-])cc1O | inactive | 
C/C=C/C(=O)Oc1c(CCCCCC(C)C)cc([N+](=O)[O-])cc1[N+](=O)[O-] | inactive | 
COC(=O)C1=C(C)NC(C)=C(C(=O)OCCCN2CCC(c3ccccc3)(c3ccccc3)CC2)C1c1cccc([N+](=O)[O-])c1 (stereo not drawn) | inactive | 
C(=C/c1ccccc1)/c1ccccc1 | inactive | 
c1cc[nH]c1 | inactive | 
CCCCCCCCCCCCN(CCO)CCO | inactive | 
Clc1nc2ccccc2s1 | inactive | 
OCCC(O)CO (stereo not drawn) | inactive | 
NCCCCCCNCCCCCCN | inactive | 
O=C1NCCN1CCN1CCC(c2cn(-c3ccc(F)cc3)c3ccc(Cl)cc23)CC1 | inactive | 
Cc1c(C(=O)O)cccc1[N+](=O)[O-] | inactive | 
O=C(O)c1cccc(Cl)n1 | inactive | 
O=C=NCc1cccc(CN=C=O)c1 |  | 1.76% [at 10.5 µM]
NC(=O)c1nc(-c2cccc(-c3cc(F)ccc3OCC(F)(F)C(F)(F)F)c2)n[nH]1 | inactive | 
CO[Si](CCC1CCC2OC2C1)(OC)OC (stereo not drawn) | inactive | 
ClC/C=C\CCl | inactive | 
CC(=O)OC1CCCCC1 | inactive | 
Cc1ccc(CCn2c3c(c4cc(Cl)ccc42)CN(C)CC3)cn1 | inactive | 
CCc1cccc(C)c1 | inactive | 
CCC(C)C(=O)OC (stereo not drawn) | inactive | 
CCN(CC)c1cccc(C)c1 | inactive | 
CCCCCCCC(=O)OCC | inactive | 
OCCCc1cccnc1 | inactive | 
Cc1cc(C)c(C=O)c(C)c1 | inactive | 
COc1cccc(CCc2ccccc2OCC(CN(C)C)OC(=O)CCC(=O)O)c1 (stereo not drawn) | inactive | 

— PubChem BioAssay (Tox21)
